Results on 40 compounds are retold here after PubChem BioAssay.

A number with no mark means an inactive call. How the calls were made is not given here.

This experiment has as its system Aerobactin synthetase IucA (Klebsiella pneumoniae hvKP1). Nature of the experiment: IucA enzyme inhibition, primary screen, biochemical, Spectrum library (AID 1346200).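 Further: 100% = wells without compound and 0% = wells lacking enzyme.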 Conditions: malachite green pyrophosphate, A620, at 8 µM, active compounds read low.
In the case of `NC(=O)c1cc[n+](CC2=C(C(=O)O)N3C(=O)C(NC(=O)C(c4ccccc4)S(=O)(=O)[O-])C3SC2)cc1` (stereo not given), the activity remaining was 117%. In the case of `CC(CC(O)C1OC1(C)C)[C@@H]1CCC2(C)C3=CCC4C(C)(C)C(=O)CCC4(C)C3CC[C@@]12C` (stereo not given in full) it was 102%.

With `CC(=O)O[C@@H]1CC2C(C)(C)[C@H](O)CC[C@]2(C)C2CC[C@@]3(C)[C@H](c4ccoc4)OC(=O)C4OC43[C@@]21C` (stereo not given in full), the activity remaining is 122%. For `COc1ccc(C(=O)CC(=O)O)c2c1C=CC(C)(C)O2`, the activity remaining was 108%.

Consider `NC(Cn1ccc(=O)c(O)c1)C(=O)O` (stereo not given), for which the activity remaining is 118%.

As to `Cc1cc(=O)oc2cc(O)c(O)cc12`, the activity remaining is 118%. For the compound `Cc1ccc(C)c(OCCCC(C)(C)C(=O)O)c1`, the activity remaining was 116%. On to `COc1ccc(CN(CCN(C)C)c2ncccn2)cc1`, for which the activity remaining was 120%. With `CNCc1ccccc1`, the activity remaining is 108%. As to `CN(C)c1ccc2nc3ccc(=[N+](C)C)cc-3sc2c1`, the activity remaining is 104%. To `COc1cc(OC)cc(OC)c1` belongs 117%; to `Cc1occc(=O)c1O`, 102%; to `CC(CCC(=O)O)[C@H]1CCC2C3C[C@H](O)[C@@H]4C[C@H](O)CC[C@]4(C)C3CC[C@@]21C` (stereo not given in full), 104%. With `COc1ccccc1OCCNCC(O)COc1cccc2[nH]c3ccccc3c12` (stereo not given), the activity remaining was 120%. To `CC12OC(=O)CC3C(C)(C)[C@H](O)C=C[C@]3(C)C1CC[C@]1(C)C2=CC(=O)O[C@H]1c1ccoc1` (stereo not given in full) belongs 118%; to `O=C(O)C1CC(C2CCCCN2)CN2CCCCC12` (stereo not given), 115%. `COc1ccc2c(c1)O[C@H]1c3ccc(OC)cc3OC[C@@H]21`: the activity remaining was 122%. `C[C@@H](N)CO`: the activity remaining was 106%. To `CCCCCCc1ccc(O)cc1O` belongs 124%.

On to `CC(C)CC1C(=O)N2CCC[C@H]2C2(O)O[C@](NC(=O)C3C=C4c5cccc6[nH]c(Br)c(c56)C[C@H]4N(C)C3)(C(C)C)C(=O)N12` (stereo not given in full), for which the activity remaining is 113%.

As to `C[C@H]1O[C@H](O[C@H]2[C@H](O)[C@@H](O)[C@@H](O[C@H]3[C@H](O)[C@@H](O)C(O)O[C@@H]3CO)O[C@@H]2CO)[C@H](O)[C@@H](O)[C@@H]1N[C@H]1C=C(CO)[C@@H](O)[C@H](O)[C@H]1O` (stereo not given in full), the activity remaining was 107%. To `O=C(Nc1ccccc1)Nc1ccccc1` belongs 103%; to `CC1(C)O[C@@H]2[C@@H](CO[C@@]3(COS(N)(=O)=O)OC(C)(C)O[C@@H]23)O1`, 115%.

Regarding `CCCSc1ccc2nc(NC(=O)OC)[nH]c2c1`, the activity remaining was 111%.

As for `OC(Cn1cncn1)(Cn1cncn1)c1ccc(F)cc1F`, the activity remaining is 105%.

For `COc1ccc([C@H]2COc3c(ccc(O)c3OC)C2)c(OC)c1O`, the activity remaining is 89.5%. To `O=C(O)[C@H](O)[C@@](O)(Cc1ccc(O)cc1)C(=O)O` belongs 103%; to `Nc1ncnc2c1ncn2[C@@H]1O[C@H](CO)[C@@H](O)[C@@H]1O`, 107%. With `C=C1CC[C@H](O)C/C1=C/C=C1\CCCC2(C)C1CCC2C(C)CCCC(C)C` (stereo not given in full), the activity remaining is 113%. Take `S=c1nc[nH]c2nc[nH]c12`: the activity remaining was 120%. In the case of `CO[C@H]1CC(O[C@@H]2/C(C)=C/C[C@@H]3C[C@@H](C[C@]4(CC[C@H](C)[C@@H](C5CCCCC5)O4)O3)OC(=O)[C@@H]3C=C(C)/C(=N/O)[C@H]4OC/C(=C\C=C\[C@@H]2C)[C@]43O)O[C@@H](C)C1O` (stereo not given in full) it was 119%.

For the compound `COC(=O)C[C@H]1C2(C)CC34OC5(C)O[C@@]6([C@H](OC(C)=O)C(OC(C)=O)[C@]7(C)C(/C(=C(/O)C(C)C)C(=O)O[C@H]7c7ccoc7)[C@@]6(O5)[C@H](OC(C)=O)[C@@]3(O)C2OC(=O)C(C)C)[C@]14C` (stereo not given in full), the activity remaining was 104%. With `CCCCC1(COC(=O)CCC(=O)O)C(=O)N(c2ccccc2)N(c2ccccc2)C1=O`, the activity remaining was 110%. To `CN(C)CC[C@H](c1ccc(Cl)cc1)c1ccccn1` belongs 90.6%; to `C=CC(C1=CC(=O)C(OC)=CC1=O)c1ccc(OC)cc1` (stereo not given), 109%. Consider `COC(=O)C1=CO[C@@H](O[C@@H]2O[C@H](CO)[C@@H](O)[C@H](O)[C@H]2O)[C@@H]2[C@@H](C)CC(=O)[C@]12O`, for which the activity remaining was 109%. In the case of `Cc1cc(O)c2c(c1O)C(=O)c1c(O)cc(C)c(O)c1C2=O` it was 100%; in that of `NC(Cc1ccc(F)cc1)C(=O)O` (stereo not given), 124%.

Regarding `C=CCSCC1Nc2cc(Cl)c(S(N)(=O)=O)cc2S(=O)(=O)N1` (stereo not given), the activity remaining was 91.6%.

Turning to `O=C(CCCCCCCCCCCCC1CCCC1)Nc1ccc(S(=O)(=O)c2ccc(NC(=O)CCCCCCCCCCCCC3CCCC3)cc2)cc1`, the activity remaining is 94.8%.
